From PubChem
Not all results are given here.
aSyn UTR act: Activators working through SNCA 5'UTR binding (MLPCN); activity score, % (tested at 7.5 µM), hits read low; 300,000 tested, 7.1% active; alpha-synuclein 5'UTR reporter, activators screen; AID 1814; in the data active = activity score below about -60%
An asterisk follows results filed as active.

SMILES	aSyn UTR act
Cc1ccc(C(=O)Cn2nnc3ccccc32)cc1C	-90.4*
Cc1ccc(NC(=O)c2ccc(Br)o2)cc1S(=O)(=O)N(C)C	-125.4*
CC(=O)n1cc(N(C(=O)CCl)c2ccccc2)c2ccccc21	106.3
Cc1c(-c2ccccc2)[n+](=O)c(-c2ccc(Br)cc2)c(C)n1[O-]	-101.7*
Cc1cc(/C=C2\SC(N)=NC2=O)c(C)n1-c1ccccc1	-112.3*
O=c1c2c3c(sc2nc2n1CCCCC2)CCCC3	-123.9*
Cc1nnc(SCCC(=O)Nc2nc(-c3ccccc3)ns2)s1	-85.9*
CSCc1ccc(C(=O)Nc2ccc(C(N)=O)cc2)cc1	-141.4*
Nc1ccccc1C(=O)/C=C/c1ccc2c(c1)OCO2	-340.3*
CC(C)c1cc(C(=O)NNC(=S)NC2CCCCC2)cs1	-85.6*
COc1ccccc1Nc1nc(NCC(C)C)nc(N)c1[N+](=O)[O-]	77.3
Clc1ccc(/C=N/Nc2ncnc3ccccc23)cc1Cl	-317.7*
Cc1snc(SCC(=O)c2ccc(Cl)cc2)c1C#N	-140.3*
O=C(N/N=C/c1cccc([N+](=O)[O-])c1)c1cccs1	-84.2*
CC(C)(O)C(=O)N=Nc1c(O)[nH]c2ccccc12	-96.4*
COc1ccc(C2C(CC(=O)O)=C(Nc3ccccc3)C(=O)N2c2ccccc2)cc1 (stereo not drawn)	-86.4*
Cc1ccccc1CSc1nnc(-c2ccccn2)n1C	-104.4*
COC(=O)N1CCc2c(sc(NC(=O)C3COc4ccccc4O3)c2C(N)=O)C1 (stereo not drawn)	-136.7*
CC(=O)Nc1sc(C)c(C)c1C(=O)OCCOc1ccccc1	-129.5*
c1ccc(-c2nnc(-c3ccncc3)nc2-c2ccccc2)cc1	-105.1*
Cc1c(C(=O)O)cccc1-c1ccc(C=O)o1	-80.4*
Cc1ncc(CO)c(/C=N/Nc2ccc(C(F)(F)F)cn2)c1O	87.6
CCS(=O)(=O)N1CCC(C(=O)Nc2ccc3c(c2)CCC3)CC1	-83.4*
O=c1[nH]c(-c2cccnc2)nc2sc(-c3ccccc3)cc12	-119.3*
COc1ccc(C(=O)Nc2ccc3c(c2)OCCO3)cc1[N+](=O)[O-]	-94.1*
SMILES	aSyn UTR act
O=C(Nc1ccccc1)c1ccc(CSc2ncccn2)cc1	-94.7*
COc1cccc(C(=O)Nc2ccc(NC(=O)c3ccco3)nc2)c1	-161.8*
COc1ccc(-c2cc3c(=O)n(CC(=O)NCCCN4CCC(Cc5ccccc5)CC4)ncn3n2)cc1	96.4
Oc1ccccc1/C=N/N1CCCCC1	-76.9*
CCC(C)Nc1nc(-c2ccccn2)nc2ccccc12 (stereo not drawn)	68.6
Cc1cccc(NCc2ccc(Br)cc2)n1	-65.6*
Cc1cc(-c2nnc(SCC(=O)Nc3ccccn3)o2)no1	-71.9*
O=C(Nc1nc2ccccc2[nH]1)c1ccc(Br)o1	-131.8*
COC(=O)/C(=C1/Oc2ccc(C(C)(C)C)cc2S1)C(F)(F)F	-224.4*
Cc1ccc(NC(=O)c2ccccc2Cl)c(Cl)c1	-83.3*
CCCc1cc(C(=O)Nc2cccc(C(C)=O)c2)no1	-79.6*
CCN=c1scc(-c2ccco2)n1/N=C/c1ccc(O)cc1	-172.8*
Cc1cc(/C(N)=N/OC(=O)Nc2ccc(Cl)cc2)no1	-91.7*
Cc1ccc(OCCNC(=O)c2ccc3c(c2)OCO3)cc1	-61.6*
CC(C)COc1ccc(C(=O)Nc2ncn[nH]2)cc1	-66.3*
COc1cc(NC(=O)C/C(C)=N/NC(=O)c2cccs2)c(OC)cc1Cl	-152.8*
COc1ccc(-c2csc(-c3cccnc3)n2)cc1C	-243.4*
CC(=O)Nc1nc(-c2ccc3c(c2)CCN3C(=O)C2CC2)c(C)s1	-254.8*
CC(C)(C)c1cc(-n2ccnc2)n2ncc(-c3ccc(Cl)cc3)c2n1	-67.3*
Cc1cccnc1CN1CCN(C(=O)CCc2nnc(CCc3ccccc3)o2)CC1	-72.0*
CCC(=O)NC(=S)Nc1ccc(NC(=S)NC(=O)c2ccccc2)cc1	-103.9*
CCNC(=S)N/N=C/c1sccc1C	-71.4*
O=C(/C=C/Nc1ccccc1O)c1ccco1	-86.5*
CN1CCN(C(c2ccc(Br)cc2)c2cc(Cl)c3cccnc3c2O)CC1 (stereo not drawn)	67.2
COc1ccccc1-c1nnc(NC(C)=O)s1	-90.6*
SMILES	aSyn UTR act
c1ccc(-c2csc(NC3CCCCC3)n2)cc1	-91.9*
O=C(Oc1ccccc1N1C(=O)C2CCCCC2C1=O)c1ccccc1F (stereo not drawn)	-64.4*
CCN(CC)c1ccc2cc(-c3nc4ccccc4n3C)c(=O)oc2c1	-226.5*
Oc1[nH]c2ccccc2c1N=Nc1ccc(F)cc1	-171.3*
Cc1cc(C2=NNC(=NC3CC3)SC2)c(C)n1-c1ccccc1	95.2
CC1OC(Nc2ccc(N=Nc3ccccc3)cc2)C(O)C(O)C1O (stereo not drawn)	-63.2*
CCC(C)n1ncn(-c2ccc(N3CCN(c4ccc(O)cc4)CC3)cc2)c1=O (stereo not drawn)	73.2
O=C(CSc1nc2ccccc2o1)N/N=C/c1ccco1	-81.6*
CC1CCN(C(=O)CSc2nnc(-c3cccs3)o2)CC1	-79.3*
CC(C)c1[nH]nc2c1C(c1ccco1)C(C#N)=C(N)O2 (stereo not drawn)	-133.3*
N#Cc1cccc(-c2nnc(SCc3ccccc3C#N)o2)c1	-65.2*
COC(=O)c1cc(-c2ccccc2)sc1N	-77.4*
Fc1ccc(F)c(C2=NNC(=Nc3ccccc3F)SC2)c1	-109.8*
COc1ccc(N=C(C)C2=C(O)COC2=O)cc1	-92.8*
CCc1ccc2nc(NC(=O)CSCc3c(C)noc3C)sc2c1	-73.3*
Cc1ccc(C2=NN3C(C2)c2ccccc2OC32C(=O)Nc3ccccc32)cc1 (stereo not drawn)	-147.6*
O=C(NC(=S)Nc1ccccc1)C1CCCCC1	-62.5*
Cc1nn(-c2ccccc2)c(C)c1C(=O)NCCc1ccccc1	-81.8*
COc1cccc(C(=O)Nc2ccc(-c3nnc(-c4ccco4)o3)cc2)c1	-127.1*
CCOc1ccccc1NC(=O)Nc1ccc(Cl)cc1	-78.2*
CC(C)(C)n1nc2c(c1NC(=O)c1cc([N+](=O)[O-])ccc1Cl)CS(=O)(=O)C2	-94.6*
Cc1cc(/C=C(\C#N)C(=O)NCc2cccs2)c(C)n1-c1ccccc1F	-239.6*
O=C(CSc1nnc2ccc3ccccc3n12)N1CCOCC1	-94.3*
COc1cccc(NC(=O)C(=S)NC2CCCCC2)c1	-85.4*
O=C(Oc1oc(-c2ccco2)nc1C=Nc1ccc(Cl)cc1)c1ccco1	-170.2*
SMILES	aSyn UTR act
Cc1cc(/C=N/NC(=O)c2ccccc2F)c(C)n1-c1ccccc1	-132.9*
O=C(Nc1ccc(N2CCOCC2)nc1)c1ccc(Cl)cc1	-72.9*
CC1CCCC(C)N1CCCNC(=O)c1ccc2nc(N3CCCCC3)sc2c1 (stereo not drawn)	-237.4*
CCOc1ccccc1CNC(=O)c1cc2oc3ccccc3c2n1C	50.9
CC(=O)Nc1ccccc1NC(=O)C/C(C)=N/NC(=O)c1ccccn1	-113.5*
COCCCNC(=O)COc1ccc(Br)cc1Cl	-145.5*
O=C(COC(=O)c1ccccc1-n1cnnn1)c1ccc(Br)cc1	-94.7*
CC(C)=CC(=O)Nc1nnc(-c2cccnc2)s1	-67.4*
CN(C)/C=C/C(=O)/C=C/c1ccc(Cl)cc1Cl	-150.4*
c1ccc(-c2cccc(-c3ccccn3)n2)nc1	76.6
COc1ccc(O)c(/C=N/N2CCCCC2)c1	-149.8*
O=C(NCCCc1ccccc1)c1ccc(Br)o1	-62.2*
Cn1c(CCNC(=O)c2ccccc2)nc2cc(NC(=O)c3ccco3)ccc21	-80.9*
COc1ccccc1C(=O)Nc1cc2cc(Cl)ccc2oc1=O	-122.5*
C=CCNC(=S)N/N=C(\C)c1ccccn1	86.4
COc1ccc2c(c1)C(=NN)c1cc(OC)ccc1-2	-65.1*
